PubChem BioAssay AID1159580 (chemical genetic matrix, 2015)
Hit rate of the full screen: of about 5,500 compounds, about 2,000 (36%) were called active. Roughly 18% stayed inconclusive and do not appear here. Rule as the data show it: active = normalized growth mostly below about 0.91 (no sharp cut-off); inconclusive = no clear call, values can overlap the other calls; inactive = mostly above about 0.92. The list shows a part of the results.

Assay: chemical genetic growth profiling, strain panel (AID 1159580);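 also: tested at 20 µM; growth read once vehicle control cultures reached saturation at 30 °C; 1 = growth at the plate median or of vehicle wells; lower values mean less growth of the strain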
Settings: S. cerevisiae deletion strains, growth OD

Measured: normalized growth

CC[C@H](C)C(=O)O[C@H]1CCC=C2C=C[C@H](C)[C@H](CC[C@@H]3C[C@@H](O)CC(=O)O3)[C@H]21
inactive: locus YAL040C, strain CLN3, stronger effect = lower value 1.01 | locus YCL061C, strain MRC1 (second series), stronger effect = lower value 0.995 | locus YDR363W, strain ESC2, stronger effect = lower value 1.02 | locus YER002W, strain NOP16, stronger effect = lower value 0.976 | locus YJR075W, strain HOC1, stronger effect = lower value 0.988 | locus YNL128W, strain TEP1, stronger effect = lower value 0.947 | locus YNL175C, strain NOP13, stronger effect = lower value 0.985 | locus YNL197C, strain WHI3, stronger effect = lower value 0.987 | locus YNL224C, strain SQS1, stronger effect = lower value 0.98 | locus YNL322C, strain KRE1, stronger effect = lower value 0.995 | locus YOR083W, strain WHI5 (second series), stronger effect = lower value 0.999 | locus YPL241C, strain CIN2, stronger effect = lower value 0.994
